Test results reported in PubChem BioAssay (NCATS).
“And” between values parts separate entries of the source, which are not always exact repeats. Identical values can stand only once. Records with an inconclusive call do not appear. The source made the active and inactive calls. Calls follow the shape of the dose curve; as a rule, active = well fitted curve in the direction sought with a large enough effect; inconclusive = small, poorly fitted or top-dose-only effect, or another doubt; inactive = no such curve, though single readings can be large; an effect the other way counts as inactive or inconclusive.

How the values were obtained:
[1] = biological target: Cytochrome P450 3A7 (Homo sapiens) (UniProt P24462); experiment: Cytochrome P450 family 3 subfamily A member 7 (CYP3A7) small molecule antagonists: luciferase biochemical qHTS assay (AID 1963596); also: nearly all actives have a fitted effect of over 40% in size; also: potency is read from the fitted curve at half-maximal effect
Procedure, shortened: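 Luminescence read-out (relative luminescence units) after 20 min with detection reagent, which stops the reaction. Enzyme, proluciferin substrate and compound preincubated 10 min, RT; NADPH regeneration system then started 1 h reaction. Ketoconazole as positive control.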

[2] = Quantitative highthroughput screen to assess conditional lethalithy of NOMO1 cells grown in Human Plasma-Like Medium with dialyzed fetal bovine serum (HPLM+ds) (AID 1963878); also: nearly all actives have a fitted effect of over 35% in size; also: potency is read from the fitted curve at half-maximal effect;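 as to viability: 100% = DMSO wells and 0% = empty wells on each plate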
Procedure, shortened: (§1)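 Each medium arm—HPLM with 10% dialyzed FBS, or RPMI1640 with 5 mM glucose and 10% untreated or dialyzed FBS—was screened against an 11-point, 3-fold compound titration for 48 h at 37 °C, with CellTiter-Glo luminescence as endpoint.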

[3] = Quantitative highthroughput screen to assess conditional lethalithy of P12 Ichikawa cells grown in Human Plasma-Like Medium with dialyzed fetal bovine serum (HPLM+ds) (AID 1963879); settings: Potency: viability; also: nearly all actives have a fitted effect of over 35% in size; also: potency is read from the fitted curve at half-maximal effect; as to viability: series mostly up to about 46 µM
Procedure, shortened: as §1

[4] = Quantitative highthroughput screen to assess conditional lethalithy of P12 Ichikawa cells grown in RPMI1640 with dialyzed fetal bovine serum (RPMI+ds) (AID 1963880); settings: Potency: P12-Ichikawa viability; also: nearly all actives have a fitted effect of over 35% in size; also: potency is read from the fitted curve at half-maximal effect;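 as to viability: 100% = DMSO wells and 0% = empty wells on each plate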
Procedure, shortened: as §1

[5] = Quantitative highthroughput screen to assess conditional lethalithy of P12 Ichikawa cells grown in RPMI1640 with untreated serum (RPMI+s) (AID 1963881); settings: Potency: viability; also: nearly all actives have a fitted effect of over 35% in size; also: potency is read from the fitted curve at half-maximal effect;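 as to viability: series mostly up to about 46 µM; 100% = DMSO wells and 0% = empty wells without cells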
Procedure, shortened: as §1

[6] = Quantitative highthroughput screen to assess conditional lethalithy of SEM cells grown in Human Plasma-Like Medium with dialyzed fetal bovine serum (HPLM+ds) (AID 1963882)
Procedure, shortened: as §1

[7] = Quantitative highthroughput screen to assess conditional lethalithy of SEM cells grown in RPMI1640 with unreated serum (RPMI+s) (AID 1963883); also: nearly all actives have a fitted effect of over 35% in size; also: potency is read from the fitted curve at half-maximal effect;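 as to viability: 100% = DMSO wells and 0% = empty wells without cells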
Procedure, shortened: as §1

[8] = Quantitative highthroughput screen to assess conditional lethalithy of SEM cells grown in RPMI1640 with dialyzed fetal bovine serum (RPMI+ds) (AID 1963884); also: nearly all actives have a fitted effect of over 35% in size; also: potency is read from the fitted curve at half-maximal effect;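 as to viability: series mostly up to about 46 µM; 100% = DMSO control wells and 0% = empty wells without cells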
Procedure, shortened: as §1

[9] = Cellular viability qHTS for adrenocortical cancer (ACC) cell line SW-13 (AID 1963989); settings: SW-13 ACC cells viability, CellTiter-Glo, 48 h; activity (max response): active compounds read low;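 also: cells grown in serum-free medium with ITS supplement; % is scaled to controls: 0 for no effect and ±100 for the full control effect; nearly all actives have a fitted effect of over 65% in size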
Procedure, shortened: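 SW-13 cells in ITS-supplemented serum-free DMEM were plated overnight, then exposed for 48 h at 37C to compound titrations (up to 46 uM final). Viability was read by CellTiter-Glo luminescence; four-parameter logistic fits gave IC50 and efficacy.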

[10] = Cellular viability qHTS for adrenocortical cancer (ACC) cell line NCI-H295R (AID 1963990); also: nearly all actives have a fitted effect of over 60% in size; also: potency is read from the fitted curve at half-maximal effect
Procedure, shortened: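 Luminescent ATP read-out (CellTiter-Glo, 20 min RT) after 48 h drug exposure of NCI-H295R cells; a titration up to 46 uM final. Data normalized to doxorubicin (100% inhibition) and DMSO (0%); 4-parameter fit gives IC50, max response.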

[11] = Quantitative highthroughput screen to assess conditional lethalithy of NOMO1 cells grown in RPMI1640 with untreated serum (RPMI+s) (AID 1963876); also: nearly all actives have a fitted effect of over 35% in size; also: potency is read from the fitted curve at half-maximal effect;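 as to viability: 100% = DMSO wells and 0% = empty wells without cells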
Procedure, shortened: as §1

[12] = Quantitative highthroughput screen to assess conditional lethalithy of NOMO1 cells grown in RPMI1640 with dialyzed fetal bovine serum (RPMI+ds) (AID 1963877); also: nearly all actives have a fitted effect of over 30% in size; also: potency is read from the fitted curve at half-maximal effect;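 as to viability: series mostly up to about 46 µM; 100% = DMSO control wells and 0% = empty wells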
Procedure, shortened: as §1

Chain of Cytochrome P450 3A7 (Homo sapiens) (P24462 whole entry, looked up): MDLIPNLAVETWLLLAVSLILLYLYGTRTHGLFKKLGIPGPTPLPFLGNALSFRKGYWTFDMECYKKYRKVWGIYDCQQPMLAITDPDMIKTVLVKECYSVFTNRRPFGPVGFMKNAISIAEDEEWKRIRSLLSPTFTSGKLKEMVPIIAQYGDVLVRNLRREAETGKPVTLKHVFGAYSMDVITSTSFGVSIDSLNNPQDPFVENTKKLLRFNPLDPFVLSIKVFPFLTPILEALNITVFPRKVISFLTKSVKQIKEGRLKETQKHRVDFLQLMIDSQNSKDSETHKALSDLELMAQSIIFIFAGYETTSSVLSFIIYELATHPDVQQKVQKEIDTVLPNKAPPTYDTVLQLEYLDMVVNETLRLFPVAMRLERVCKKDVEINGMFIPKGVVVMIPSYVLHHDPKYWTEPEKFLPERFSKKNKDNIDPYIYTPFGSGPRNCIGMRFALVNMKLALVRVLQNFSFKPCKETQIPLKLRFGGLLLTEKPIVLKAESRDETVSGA

O=C1NC(O)CCN1[C@@H]1O[C@H](CO)[C@H](O)[C@H]1O (stereo partly drawn)
active: Potency [2] 20.9 µM
inactive: Potency [1] | Potency [3] | Potency [4] | Potency [5] | Potency [6] | Potency [7] | Potency [8] | activity (max response) [9] -1.6% | Potency [10]

CCCCCCCC(=O)OCC(COC(=O)CCCCCCC)OC(=O)CCCCCCC
inactive: Potency [1] | activity (max response) [9] 8.32%

O=C(NCCO[N+](=O)[O-])c1cccnc1
inactive: Potency [1] | Potency [11] | Potency [3] | Potency [4] | Potency [5] | Potency [6] | Potency [7] | Potency [8] | activity (max response) [9] 2.63% and 5.13% | Potency [10]

O=C(O)c1[nH]n(-c2ccc(S(=O)(=O)O)cc2)c(=O)c1N=Nc1ccc(S(=O)(=O)O)cc1
inactive: Potency [1] | activity (max response) [9] 6.82%

COc1ccc(CC2c3cc(OC)c(OC)cc3CC[N+]2(C)CCC(=O)OCCCCCOC(=O)CC[N+]2(C)CCc3cc(OC)c(OC)cc3C2Cc2ccc(OC)c(OC)c2)cc1OC (stereo not drawn)
active: Potency [11] 3.68 µM | Potency [12] 4.63 µM | Potency [2] 1.64 µM
inactive: Potency [1] | viability [3] 93.9% [at 5.15 µM] | viability [4] 106% [at 5.15 µM] | viability [5] 89.9% [at 5.15 µM] | activity (max response) [9] -11.7%

COc1ccc(CCN2CCN(CCCc3ccccc3)CC2)cc1OC
inactive: Potency [1] | Potency [11] | Potency [3] | Potency [4] | Potency [5] | Potency [6] | Potency [7] | Potency [8] | activity (max response) [9] -13% | Potency [10]

COc1nccc(-c2c(-c3ccc(F)cc3)ncn2C2CCC(O)CC2)n1 (stereo not drawn)
inactive: Potency [1] | Potency [3] | Potency [5] | activity (max response) [9] -14% | Potency [10]
active: Potency [7] 5.26 µM

N[C@H]1CN(c2c(F)cc3c(=O)c(C(=O)O)cn(C4C[C@@H]4F)c3c2Cl)CC12CC2 (stereo partly drawn)
inactive: Potency [1] | Potency [12] | Potency [3] | Potency [4] | Potency [5] | Potency [7] | activity (max response) [9] 4.52% | Potency [10]

Nc1nc2ncc(CNc3ccc(C(=O)N[C@@H](CCC(=O)O)C(=O)O)cc3)nc2c(=O)[nH]1
inactive: Potency [1] | activity (max response) [9] 12.3%

N[C@@H](CSCCCO)C(=O)O
inactive: Potency [1] | activity (max response) [9] 14.2%

CCOc1cc(C(=O)Nc2ccc(Cl)c(-c3nc4ccccc4[nH]3)c2)cc(OCC)c1OCC
inactive: Potency [1] | Potency [3] | Potency [10]

N#C[C@H]1C[C@H]2C[C@@H]2N1C(=O)[C@@H](N)C12CC3CC(CC(O)(C3)C1)C2
inactive: Potency [1] | Potency [3] | Potency [4] | Potency [5] | Potency [8] | activity (max response) [9] 11.7% | Potency [10]
active: Potency [2] 10.5 µM

O=c1c(O)c(-c2ccc(O)cc2O)oc2cc(O)cc(O)c12
inactive: Potency [1] | Potency [11] | Potency [12] | activity (max response) [9] 14.7% | Potency [10]

CN1CCN(c2c(F)cc3c(=O)c(C(=O)O)cn4c3c2SCC4)CC1
inactive: Potency [1] | activity (max response) [9] -3.92%

C=CCN1C[C@H](C(=O)N(CCCN(C)C)C(=O)NCC)C[C@@H]2c3cccc4[nH]cc(c34)C[C@H]21
inactive: Potency [1] | activity (max response) [9] 3.88%

O=C(Nc1ccc([N+](=O)[O-])cc1)Nc1ccc([N+](=O)[O-])cc1
inactive: Potency [1] | activity (max response) [9] 3.91%

CC(C)C(=O)Nc1cccc(C(F)(F)F)c1
inactive: Potency [1] | activity (max response) [9] 14.2%

Cc1c[nH]c2ccccc12
inactive: Potency [1] | activity (max response) [9] 13.2%

COc1c(N2C[C@@H]3CCCN[C@H]3C2)c(F)cc2c(=O)c(C(=O)O)cn(C3CC3)c12
inactive: Potency [1] | activity (max response) [9] -9.27%

CCCCc1nc2cc(C=CC(=O)NO)ccc2n1CCN(CC)CC
active: Potency [11] 4.18 µM | Potency [12] 6.62 µM | Potency [2] 4.69 µM | Potency [3] 2.64 µM | Potency [4] 2.96 µM | Potency [5] 2.96 µM | Potency [7] 2.09 µM | Potency [8] 2.09 µM
inactive: Potency [1]

C[C@@H]1C[C@H]2[C@@H]3CCC4=CC(=O)C=C[C@]4(C)[C@@]3(F)[C@@H](O)C[C@]2(C)[C@@]1(O)C(=O)COC(=O)c1ccncc1
active: Potency [1] 8.71 µM
inactive: activity (max response) [9] -0.514%

CN(C)CCN(Cc1ccccc1)c1ccccn1
inactive: activity (max response) [9] -3.06%
active: Potency [1] 6.92 µM

COc1ccc(Nc2cc(-c3cnc(N)nc3)nc(N3CCOCC3)n2)cn1
inactive: Potency [1]
active: Potency [4] 2.64 µM | Potency [5] 2.35 µM | Potency [10] 2.24 µM

CSc1cccc(Nc2ncc3cc(-c4c(Cl)cccc4Cl)c(=O)n(C)c3n2)c1
inactive: Potency [1] | Potency [11] | Potency [12] | Potency [2] | Potency [3] | Potency [4] | Potency [5] | Potency [10]

O=C(NC[C@H](O)CN1CCc2ccccc2C1)c1cc(NC2COC2)ncn1
inactive: Potency [1] | Potency [11] | Potency [3] | Potency [4] | Potency [5] | activity (max response) [9] -16.9% | Potency [10]

C[C@@H]1CCO[C@H]2Cn3cc(C(=O)NCc4ccc(F)cc4F)c(=O)c(O)c3C(=O)N12
inactive: Potency [1] | Potency [11] | Potency [2] | Potency [3] | Potency [4] | Potency [5] | Potency [6] | Potency [7] | Potency [8]

c1ccc2[nH]c(-c3cscn3)nc2c1
inactive: Potency [1] | Potency [11] | Potency [12] | activity (max response) [9] -9.06% and -18.4% | Potency [10]
active: Potency [2] 8.33 µM | Potency [3] 9.35 µM

Cn1c(=O)c2c(ncn2CC(=O)O)n(C)c1=O
inactive: Potency [1] | activity (max response) [9] 9.83%
